# Data: PubChem BioAssay AID624483 (NMMLSC, 2012)
# Among all 360,000 compounds or so, about 11,000 (3.1%) were called active. Another 2% or so got no clear call; they are omitted. For the sample, actives were picked, then their nearest neighbours and some compounds at random. A number with no mark means an inactive call. Cut-off read from the data, not from the text of the source: active = fluorescence intensity above about 16000; inconclusive = no clear call, values can overlap the other calls; inactive = below that.
# Assay: compound fluorescence in toxin protease inhibitor counterscreen, primary screen, artefact control for toxin protease inhibitor project, biochemical, multiplex microsphere, HTS (AID 624483)
# Details: compound autofluorescence counterscreen, microsphere flow cytometry; active compounds read high
row,Structure (SMILES),fluorescence intensity
1,Cc1ccc(S(=O)(=O)N(C)c2ccc(C(=O)NCC3(N(C)C)CCCCC3)cc2)cc1,5740
2,N#Cc1ccccc1-n1c(N)c(C(=O)N2CCCC2)sc1=S,9660
3,Cc1ccc(NC2CCCN(C(=O)CCc3cn[nH]c3)C2)cc1C (stereo not given),4290
4,Cc1cccc(-n2c(N)c(C(=O)N3CCN(C)CC3)sc2=S)c1,2920
5,COc1cccc2cc(C(=O)NCc3ccc(C)cc3)c(=N)oc12,4920
6,CCn1c(C)nc2cc(C(=O)NNS(=O)(=O)c3ccc(C)cc3C)ccc21,22500 (active)
7,COc1ccccc1CN1CCCC(N2CCN(c3ccc(F)cc3)CC2)C1 (stereo not given),4030
8,N#Cc1ccc(-c2ccc(Cl)cc2)nc1Oc1ccc(F)cc1,9640
9,CC1(C)C(=O)C2(CCCCC2)C(=O)OC1c1cccs1 (stereo not given),20700 (active)
10,O=C(OC1CC2CC1[C@H]1CCCCN1C2=O)N1CCOCC1 (stereo not given in full),5270
11,CCn1c(CSc2nc(C)cc(C)n2)nnc1SCC(N)=O,4570
12,O=C(Cn1cc(C(F)(F)F)ccc1=O)N/N=C/c1ccc(Cl)cc1Cl,1980
13,O=C(CN1CCOCC1)N1CCCc2c1c(=O)oc1ccc(OCc3ccccc3)cc21,22500 (active)
14,CCOC(=O)c1c(-n2cnnn2)sc(C)c1C,20300 (active)
15,COc1ccc(Cn2c(=O)oc3ccccc32)cc1,2890
16,CCCCCC(=O)Nc1ccc(-c2cn3cccnc3n2)cc1,4250
17,CCCCn1nnnc1C(c1ccccc1)N1CCN(c2ccccc2OC)CC1 (stereo not given),4370
18,O=C(Nc1ccc(N2CCOCC2)cc1)c1cccc2c(-c3ccc(F)c(F)c3)coc12,3990
19,CCCS(=O)(=O)NC(=O)C1(C)CCCN(C(=O)c2ccnc(Cl)c2)C1 (stereo not given),3780
20,C=CCN1C(=O)C2(C(C(=O)OCC)=C(N)Oc3c2c(=O)oc2ccccc32)c2ccccc21 (stereo not given),4120
21,CC(C)OC(=O)CN1C(=O)C(=O)c2ccccc21,22400 (active)
22,CC(=O)c1c(C)oc2ccc(NS(=O)(=O)c3ccccc3)cc12,5190
23,OC[C@@H]1CN(Cc2ccc(F)cc2)C[C@H](n2cnc3c(NC4CCCC4)ncnc32)O1,3760
24,COC(=O)c1ccccc1NC(=O)C1CC(=O)N(c2ccc(OC)cc2)C1 (stereo not given),3990
25,CC1(C(=O)NS(=O)(=O)c2ccc(C#N)cc2)CCN1C(=O)c1ccc(C2CCCCC2)cc1 (stereo not given),3450
